BoNT A protease: BoNT/A light chain protease inhibitors, primary screen, biochemical, flow cytometry, MLPCN library | inhibition, % at 10 µM | Botulinum neurotoxin type A light chain protease (Clostridium botulinum A str. ATCC 3502) | hit rate 0.17% among 360,000 | multiplex microsphere protease substrate cleavage
BoNT F protease: BoNT/F light chain protease inhibitors, primary screen, biochemical, flow cytometry, MLPCN library. Botulinum neurotoxin type F light chain protease (Clostridium botulinum). Multiplex microsphere protease cleavage assay. inhibition, % at 10 µM. hit rate 0.22% among 360,000; in the data active = inhibition above about 35%, passing the limit was not always enough; inconclusive = no clear call, values can overlap the other calls
MazF activator: activators of E. coli MazEF toxin-antitoxin RNase, primary screen, biochemical, fluorescence, uHTS; Endoribonuclease toxin MazF (Escherichia coli (strain K12)), P0AE70; FAM/BHQ RNA-DNA oligo cleavage fluorescence, 5 h; activation, % at 20 µM; hit rate 0.32% among 350,000; in the data active = activation above about 50%
Target sequence (P0AE70 whole entry, looked up): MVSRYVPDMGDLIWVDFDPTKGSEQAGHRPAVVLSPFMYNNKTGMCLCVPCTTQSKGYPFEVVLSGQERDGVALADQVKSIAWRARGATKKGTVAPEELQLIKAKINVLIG
Autofluor counter: counter-screen for toxin protease inhibitors: compound fluorescence | compound autofluorescence counterscreen, microsphere flow cytometry; hits give high values | fluorescence intensity (no concentration beside the values) | hit rate 3.1% among 360,000 | AID 624483; in the data active = fluorescence intensity above about 16000; inconclusive = no clear call, values can overlap the other calls
Anthrax LF inh2: Bacillus anthracis LF protease inhibitors, primary screen, biochemical, multiplex microsphere, MLPCN library | multiplex microsphere protease cleavage assay | inhibition, % at 10 µM | hit rate 0.12% among 360,000
PriA SSB inh: inhibitors of Klebsiella pneumoniae PriA binding to SSB C-terminal tail, primary screen, biochemical, AlphaScreen | hit rate 0.6% among 430,000 | AlphaScreen SSBct-PriA binding, biotinylated peptide | PriA–SSB C-terminal tail interaction (Klebsiella pneumoniae) | inhibition, % at 33 µM | AID 1272365, 2023; in the data active = inhibition mostly above about 37%, no sharp cut-off; inactive = mostly below about 20%
Each line names hits and unclear results; the compound was inactive in the other large screens; ! = a repeat was not active. Shown are actives, neighbours in structure and some others; about 3.3% of the full set was active somewhere. Rule as the data show it, unless noted: active = inhibition above about 30%; inconclusive = no clear call, values can overlap the other calls; inactive = below that.

CC1=CC(=NN=C2NC(=O)C(CC(=O)Nc3ccccc3)S2)CC(C)(C)C1 (configuration not stated)	none (no result: BoNT A protease, BoNT F protease, MazF activator, Autofluor counter, Anthrax LF inh2)
O=C1CCCCN1c1cccc(NS(=O)(=O)c2cc(F)ccc2F)c1	none (no result: BoNT A protease, BoNT F protease, MazF activator, Autofluor counter, Anthrax LF inh2)
O=C(O)c1ccc(CSc2nnc(Cc3ccccc3)o2)cc1	Autofluor counter 16912
CCOc1cc(C(=O)OCC(=O)c2c(N)n(C)c(=O)n(C)c2=O)cc(OCC)c1OCC	Autofluor counter 22161
Cc1c(C(=O)OCC(=O)N2CC(=O)Nc3ccccc32)oc2ccccc12	none
CCOCCCn1c(=NC(C)=O)c(C(=O)OCC)cc2c(=O)n3ccccc3nc21	Autofluor counter 23789!
Cn1cc(C(=O)NCCC2=CCCCC2)c2[nH]c(=O)n(-c3ccc(F)cc3)c(=O)c21	none (no result: BoNT A protease, BoNT F protease, MazF activator, Autofluor counter, Anthrax LF inh2)
CCOC(=O)c1c(NC(=O)CSc2nnc(-c3ccccc3)o2)sc(C(C)=O)c1C	none
CCC(=O)Nc1nnc(SCc2ccccc2F)s1	none
Cc1cc(C(=O)NCCCN2CCCC2=O)no1	BoNT A protease inconclusive, Autofluor counter 26454
COc1ccc(N2CCN(C(c3cccs3)C(C)NS(=O)(=O)c3ccccc3)CC2)cc1 (configuration not stated)	Autofluor counter 16688
CN1CCN(/C=N/c2c(C#N)cnn2Cc2ccccc2)CC1	BoNT A protease inconclusive, Autofluor counter 20606 (no result: PriA SSB inh)
Nn1c(Cc2cccc3ccccc23)nnc1SCC(=O)NCC1CCCO1 (configuration not stated)	PriA SSB inh 52
CCn1c(C)nc2cc(-c3nnc(-c4c(-c5ccccc5)noc4C)o3)ccc21	Autofluor counter 16285
O=C(Cc1csc(NC(=O)Nc2cccc(Cl)c2)n1)NCCc1c[nH]c2ccccc12	none (no result: BoNT A protease, BoNT F protease, MazF activator, Autofluor counter, Anthrax LF inh2)
C/C(=N\Nc1cc(-c2ccccc2)nc(-c2ccc(Br)cc2)n1)c1cccc(N)c1	Autofluor counter 17624 (no result: PriA SSB inh)
CC(=O)Nc1cccc(N2CCCC2=O)c1	Autofluor counter 25393
O=C(Cn1nc(-c2ccc(F)cc2)c2sc(N3CCCC3)nc2c1=O)NC1CCCC1	none (no result: BoNT A protease, BoNT F protease, MazF activator, Autofluor counter, Anthrax LF inh2)
O=C(NCc1ccccc1)C1CCCN(C(=O)Nc2ccccc2)C1 (configuration not stated)	BoNT A protease inconclusive, Autofluor counter 20689
CSc1ccccc1NC(=O)CCCn1nc(-c2ccc(Cl)cc2)ccc1=O	none (no result: BoNT A protease, BoNT F protease, MazF activator, Autofluor counter, Anthrax LF inh2)
O=C(NC1CCCCCC1)C1c2ccccc2C(=O)N1CCCN1CCOCC1 (configuration not stated)	BoNT A protease inconclusive, Autofluor counter 20267
COC(=O)Nc1nc(-c2ccccc2)c(C(=O)c2ccc(Cl)cc2)s1	MazF activator 52.3
CCN1CCN(CC(=O)c2c(C)n(C)c3ccc(OC)cc23)CC1	Autofluor counter inconclusive
O=C(Cc1ccc(F)cc1)NCCc1ccoc1	none (no result: BoNT A protease, BoNT F protease, MazF activator, Autofluor counter, Anthrax LF inh2)
CCOc1ccc(NC(=O)CSc2nnc(-c3ccccn3)n2N)cc1	PriA SSB inh 63.9!
COC(CNS(=O)(=O)c1cccc(C(C)=O)c1)c1ccsc1 (configuration not stated)	none (no result: BoNT A protease, BoNT F protease, MazF activator, Autofluor counter, Anthrax LF inh2)
CCCCn1c(NS(=O)(=O)c2ccc(Cl)cc2)c(S(=O)(=O)c2ccccc2)c2nc3ccccc3nc21	none (no result: BoNT A protease, BoNT F protease, MazF activator, Autofluor counter, Anthrax LF inh2)
N=C(N)Sc1c(-c2ccccc2)[nH]c2ccccc12	PriA SSB inh 37 (no result: BoNT A protease, BoNT F protease, MazF activator, Autofluor counter, Anthrax LF inh2)
Cn1c(SCC(=O)NC(C)(C)C)nnc1-c1cccc(NC(=O)c2ccccc2F)c1	none
S=C(NCc1ccccc1)Nc1cccc(Cl)c1	none
COc1cccc(C2C(C#N)=C(N)Oc3c2oc(CO)cc3=O)c1OC (configuration not stated)	Autofluor counter 22208
Cc1ccc(S(=O)(=O)N(CC(=O)N2CCN(c3ccc(F)cc3)CC2)C2CCCCC2)cc1	Autofluor counter 23859
COc1ccc(CCNC(=O)CSCc2ccc(C)cc2)cc1OC	none
O=C(Nc1cccc(Cl)c1)Nc1nccs1	BoNT A protease inconclusive, Autofluor counter 16192
Cc1cc(C)n(CC(=O)Nc2ccccc2)c(=O)c1-c1nc(-c2ccccc2)no1	none (no result: BoNT A protease, BoNT F protease, MazF activator, Autofluor counter, Anthrax LF inh2)
O=S(=O)(NCc1ccccc1)c1ccc(Cl)cc1	none
COc1ccc(Br)cc1C1NC(=O)c2c(sc3c2CCN(C)C3)N1 (configuration not stated)	none
O=P(Nc1ccccc1)(Nc1ccccc1)Oc1cccc(Cl)c1	BoNT A protease inconclusive, Autofluor counter 17171
CC(C)NC(=O)c1ccc2c(c1)N(CC(=O)N1CCOCC1)C(=O)C(C)(C)O2	Autofluor counter 22372
O=C(Nc1scc(-c2ccccc2)c1C(=O)O)c1ccccc1F	BoNT F protease inconclusive
O=C(c1ccco1)N1CC(S(=O)(=O)c2ccc(Cl)cc2)C1	none (no result: BoNT A protease, BoNT F protease, MazF activator, Autofluor counter, Anthrax LF inh2)
CCCCCn1c(SCC#N)nc2cc(C(=O)NC[C@H]3CCCO3)ccc2c1=O	none (no result: BoNT A protease, BoNT F protease, MazF activator, Autofluor counter, Anthrax LF inh2)
O=C1c2ccccc2C(=O)N1CCC(=O)N1CCc2ccccc21	Autofluor counter 22459
CSc1ccc(S(=O)(=O)NCc2ccccc2)cc1	Autofluor counter 22207
CCOC(=O)NC1(NCC(C)C)Oc2ccccc2O1	Autofluor counter 16411
CCOc1ccc(CC2NCCc3cc(OCC)c(OCC)cc32)cc1OCC (configuration not stated)	none
O=C(CSc1cccc2cccnc12)Nc1cccc(C(F)(F)F)c1	PriA SSB inh 126 (no result: BoNT A protease, BoNT F protease, MazF activator, Autofluor counter, Anthrax LF inh2)
Cc1ccccc1NC(=O)c1ccc(CSc2ncccn2)cc1	Autofluor counter 16598
O=c1cc[nH]c2c1ccc1c(=O)cc[nH]c12	BoNT F protease inconclusive
CCn1c2ccccc2c2cc(NC(=O)CSc3nnc(-c4ccccc4OC)n3N)ccc21	BoNT A protease inconclusive, Autofluor counter 17821
NC(=O)c1ccc(-c2ncc(-c3ccccc3)o2)cc1	Autofluor counter 18854
Cc1ccc(NC(N)=Nc2nc(CSc3ccc(C)cc3)cc(=O)[nH]2)cc1	none (no result: BoNT A protease, BoNT F protease, MazF activator, Autofluor counter, Anthrax LF inh2)
COc1ccc(NC(=O)c2sc3nc(-c4cccnc4)ccc3c2N)cc1OC	BoNT F protease inconclusive, MazF activator active
CC1Cc2ccccc2N1CC(=O)NC(=O)NC1CCCC1 (configuration not stated)	none
COC(=O)Nc1ccc(S(=O)(=O)NCC(=O)O)cc1	none (no result: BoNT A protease, BoNT F protease, MazF activator, Autofluor counter, Anthrax LF inh2)
Cc1ccc(NC(=O)N(C2=NCC(C)S2)c2ccccc2)cc1 (configuration not stated)	BoNT A protease inconclusive, Autofluor counter 19772
COc1ccc(-c2cc(O)cc(O)c2)cc1	Autofluor counter 16572

Source: PubChem (several laboratories)
